Measurements as given in PubChem BioAssay (NCI).
The panel holds about 79,000 compounds, 15% with a hit somewhere; the sample as a whole holds those more often. Unmarked numbers belong to inactive results. Active and inactive are the calls of the source. Cut-off read from the data, not from the text of the source: active = growth inhibition above about 70%; inactive = the rest.

Legend:
[1] = NCI Yeast Anticancer Drug Screen. Data for the rad52 strain (AID 147);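 note: 0% = growth of vehicle-treated control cultures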; conditions: S. cerevisiae rad52 mutant growth inhibition, hits give high values
In short: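 Measured: yeast growth inhibition. System: strain with a defined DNA damage repair alteration. Reference: vehicle-treated control cultures.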

[2] = NCI Yeast Anticancer Drug Screen. Data for the wt1 strain (AID 149);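 note: 0% = growth of vehicle-treated wt1 cultures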; conditions: S. cerevisiae wt1 strain (SPY 50644) growth inhibition, hits give high values
In short: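 wt1 strain grown with compound or vehicle; inhibition taken from the growth difference.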

[3] = NCI Yeast Anticancer Drug Screen. Data for the rad50EPP+ strain (AID 151);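 note: 0% = growth of vehicle-treated control cultures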; conditions: S. cerevisiae rad50 mutant strain, hits give high values
In short: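 One strain with a rad50 alteration (rad50EPP+) was compound-treated, its growth then compared to that of vehicle controls.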

[4] = NCI Yeast Anticancer Drug Screen. Data for the mgt1 strain (AID 153); conditions: S. cerevisiae mgt1 mutant growth inhibition, hits give high values
In short: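 After exposure of the mgt1 yeast mutant to compound, growth was measured and reported as inhibition compared with vehicle controls.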

[5] = NCI Yeast Anticancer Drug Screen. Data for the rad50 strain (AID 155);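 note: 0% = growth of vehicle-only cultures of the same strain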; conditions: S. cerevisiae rad50 strain growth inhibition, hits give high values
In short: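 DNA repair mutant yeast, compound exposure, growth read-out; inhibition is taken relative to vehicle.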

[6] = NCI Yeast Anticancer Drug Screen. Data for the mec2-1 strain (AID 157); conditions: S. cerevisiae mec2-1 strain, hits give high values
In short: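 Test agents were screened against the mec2-1 yeast strain, with defined DNA repair or cell cycle alteration. Growth was scored as inhibition against vehicle-only controls.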

[7] = NCI Yeast Anticancer Drug Screen. Data for the rad14 strain (AID 159);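 note: 0% = growth of vehicle-treated control cultures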; conditions: S. cerevisiae rad14 strain growth inhibition, hits give high values
In short: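 DNA repair-defective yeast, compound-exposed; % growth inhibition derived by comparison with vehicle-treated controls.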

[8] = NCI Yeast Anticancer Drug Screen. Data for the sgs1 mgt1 strain (AID 161);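 note: 0% = growth of cultures given vehicle only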; conditions: S. cerevisiae sgs1 mgt1 strain, hits give high values
In short: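 Inhibition of yeast growth, normalised to vehicle-treated controls, is reported for a strain bearing genetic alterations in DNA damage repair.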

[9] = NCI Yeast Anticancer Drug Screen. Data for the CLN2oe strain (AID 163);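 note: 0% = growth of vehicle-only control cultures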; conditions: S. cerevisiae CLN2oe strain, hits give high values
In short: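 Here, growth inhibition in a cell-cycle-altered yeast strain after compound exposure was quantified against vehicle control growth.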

[10] = NCI Yeast Anticancer Drug Screen. Data for the cln2 rad14 strain (AID 165);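 note: 0% = growth equal to vehicle treated cultures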; conditions: S. cerevisiae cln2 rad14 strain, hits give high values
In short: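 Growth of compound-exposed yeast (cln2 rad14 genotype) measured and expressed as inhibition relative to vehicle.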

[11] = NCI Yeast Anticancer Drug Screen. Data for the bub3 strain (AID 167); conditions: S. cerevisiae bub3 mutant strain, hits give high values
In short: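 In this screen, a yeast mutant lacking normal mitotic checkpoint function is challenged with compound. Relative growth versus vehicle gives the inhibition value.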

[12] = NCI Yeast Anticancer Drug Screen. Data for the mlh1 strain (AID 171);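 note: 0% = growth of vehicle-treated control cultures of the same strain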; conditions: S. cerevisiae mlh1 strain growth inhibition, hits give high values
In short: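 Here the genetically defined yeast mutant is grown with each compound, and the extent to which its growth falls below that of vehicle-exposed cells is reported.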

[13] = NCI Yeast Anticancer Drug Screen. Data for the sgs1 strain (AID 173);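 note: 0% = growth of vehicle-only control cultures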; conditions: S. cerevisiae sgs1 mutant, hits give high values
In short: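 Relative growth inhibition, referenced to vehicle, was determined in a yeast strain with a defined alteration affecting DNA damage repair or cell cycle control after compound exposure.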

[14] = NCI Yeast Anticancer Drug Screen. Data for the mlh1 rad18 strain (AID 175); conditions: S. cerevisiae mlh1 rad18 strain growth inhibition, hits give high values
In short: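 In this whole-cell yeast screen, a strain with altered DNA damage repair is challenged with compound, and its growth is measured against matched vehicle-treated controls.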

[15] = NCI Yeast Anticancer Drug Screen. Data for the rad18 strain (AID 177); conditions: S. cerevisiae rad18 mutant growth inhibition, hits give high values
In short: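 Screen uses a yeast strain with a defined lesion in DNA damage repair; compound effect is read as loss of growth compared to untreated vehicle cultures.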

[16] = at 5.0 µM (retest, dose inferred, filed as 0.5)
[17] = at 50.0 µM (retest, dose inferred, filed as 5.0)

## COc1ccc(C2c3cc4c(cc3OC(C)(O)C2C)OCO4)c(OC)c1 (stereo not drawn)
[1]; at 1.2 µM
  growth inhibition: -1%
[1]; at 3.7 µM
  growth inhibition: 1%
[1]; at 11.0 µM
  growth inhibition: 3%
[1]; at 33.0 µM
  growth inhibition: 10%
[1]; at 100.0 µM
  growth inhibition: 96% (active)
[2]; at 1.2 µM
  growth inhibition: -1%
[2]; at 3.7 µM
  growth inhibition: 3%
[2]; at 11.0 µM
  growth inhibition: -2%
[2]; at 33.0 µM
  growth inhibition: -2%
[2]; at 100.0 µM
  growth inhibition: 83% (active)
[3]; at 1.2 µM
  growth inhibition: 6%
[3]; at 3.7 µM
  growth inhibition: 7%
[3]; at 11.0 µM
  growth inhibition: 12%
[3]; at 33.0 µM
  growth inhibition: 7%
[3]; at 100.0 µM
  growth inhibition: 4%
[4]; at 1.2 µM
  growth inhibition: -5%
[4]; at 3.7 µM
  growth inhibition: -6%
[4]; at 11.0 µM
  growth inhibition: -4%
[4]; at 33.0 µM
  growth inhibition: -2%
[4]; at 100.0 µM
  growth inhibition: 89% (active)
[5]; at 1.2 µM
  growth inhibition: 0%
[5]; at 3.7 µM
  growth inhibition: 1%
[5]; [16]
  growth inhibition: 2%
[5]; at 11.0 µM
  growth inhibition: 0%
[5]; at 33.0 µM
  growth inhibition: 9%
[5]; [17]
  growth inhibition: 66%
[5]; at 50.0 µM
  growth inhibition: 95.5% (active)
[5]; at 100.0 µM
  growth inhibition: 98% (active)
[6]; at 1.2 µM
  growth inhibition: 3%
[6]; at 3.7 µM
  growth inhibition: 8%
[6]; [16]
  growth inhibition: 4%
[6]; at 11.0 µM
  growth inhibition: 9%
[6]; at 33.0 µM
  growth inhibition: 15%
[6]; [17]
  growth inhibition: 63%
[6]; at 50.0 µM
  growth inhibition: 94% (active)
[6]; at 100.0 µM
  growth inhibition: 94% (active)
[7]; at 1.2 µM
  growth inhibition: -3%
[7]; at 3.7 µM
  growth inhibition: -4%
[7]; at 11.0 µM
  growth inhibition: -4%
[7]; at 33.0 µM
  growth inhibition: 1%
[7]; at 100.0 µM
  growth inhibition: 98% (active)
[8]; [16]
  growth inhibition: 4%
[8]; [17]
  growth inhibition: 70% (active)
[8]; at 50.0 µM
  growth inhibition: 84.5% (active)
[9]; at 1.2 µM
  growth inhibition: -6%
[9]; at 3.7 µM
  growth inhibition: -12%
[9]; at 11.0 µM
  growth inhibition: -2%
[9]; at 33.0 µM
  growth inhibition: 4%
[9]; at 100.0 µM
  growth inhibition: 82% (active)
[10]; [16]
  growth inhibition: 5%
[10]; [17]
  growth inhibition: 51%
[10]; at 50.0 µM
  growth inhibition: 89.3% (active)
[11]; at 1.2 µM
  growth inhibition: -4%
[11]; at 3.7 µM
  growth inhibition: -1%
[11]; [16]
  growth inhibition: -4%
[11]; at 11.0 µM
  growth inhibition: 1%
[11]; at 33.0 µM
  growth inhibition: 6%
[11]; [17]
  growth inhibition: 67%
[11]; at 50.0 µM
  growth inhibition: 43%
[11]; at 100.0 µM
  growth inhibition: 95% (active)
[12]; at 1.2 µM
  growth inhibition: 3%
[12]; at 3.7 µM
  growth inhibition: 2%
[12]; at 11.0 µM
  growth inhibition: 3%
[12]; at 33.0 µM
  growth inhibition: 6%
[12]; at 100.0 µM
  growth inhibition: 96% (active)
[13]; at 1.2 µM
  growth inhibition: 2%
[13]; at 3.7 µM
  growth inhibition: 2%
[13]; at 11.0 µM
  growth inhibition: 4%
[13]; at 33.0 µM
  growth inhibition: 18%
[13]; at 100.0 µM
  growth inhibition: 98% (active)
[14]; [16]
  growth inhibition: -6%
[14]; [17]
  growth inhibition: 81% (active)
[14]; at 50.0 µM
  growth inhibition: 93.5% (active)
[15]; at 1.2 µM
  growth inhibition: 1%
[15]; at 3.7 µM
  growth inhibition: -2%
[15]; at 11.0 µM
  growth inhibition: 1%
[15]; at 33.0 µM
  growth inhibition: 15%
[15]; at 100.0 µM
  growth inhibition: 97% (active)
